The panel holds about 83,000 compounds, 20% with a hit somewhere; the sample as a whole holds those more often.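 Interpretation: 100, growth as untreated; towards 0, rising growth inhibition; 0, no net growth; 0 to -100, cell death. Compounds scoring below 10 were considered active.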 Values without a mark were called inactive. Calls of active or inactive are those of the source.

Some test systems named below: SR leukemia; RPMI-8226 leukemia; OVCAR-8 ovarian; OVCAR-5 ovarian; OVCAR-4 ovarian; SK-OV-3 ovarian; IGROV1 ovarian; OVCAR-3 ovarian; NCI/ADR-RES ovarian.
Test in all cases: NCI-60 one-dose screen, 48 h (100 = growth as untreated, 0 = no growth, -100 = all killed)
What all share (conditions): 10 µM unless noted

For `O=C(/C=C/c1ccc2c(c1)OCO2)c1c(O)c2ccccc2oc1=O`, the growth with SR leukemia was 79%; in the assay on RPMI-8226 leukemia, 115%; with OVCAR-8 ovarian it was 93.9%; in the assay with OVCAR-5 ovarian it was 102%; in the assay on OVCAR-4 ovarian, 106%; with SK-OV-3 ovarian, 94.2%. Further, the values for the growth in the assay on IGROV1 ovarian, in the assay with OVCAR-3 ovarian and in the assay with NCI/ADR-RES ovarian were 112%, 104% and 102%, respectively.
As for `CN(C)C1CCN(C(=O)c2ccc(NC(=O)Nc3ccc(-c4nc(N5CCOCC5)nc(N5CCOCC5)n4)cc3)cc2)CC1`, the growth is 3.59% [2.5 µM] (active) with SR leukemia; -2.37% [2.5 µM] (active) in the assay on RPMI-8226 leukemia; -20.9% [2.5 µM] (active) with OVCAR-8 ovarian; -2.63% [2.5 µM] (active) in the assay with OVCAR-5 ovarian; -29.9% [2.5 µM] (active) with OVCAR-4 ovarian; -51.9% [2.5 µM] (active) in the assay on SK-OV-3 ovarian. Moreover, the growth in the assay with IGROV1 ovarian is -54.8% [2.5 µM] (active); with OVCAR-3 ovarian, 2.07% [2.5 µM] (active); with NCI/ADR-RES ovarian, 95.6% [2.5 µM].
In the case of `COc1ccc(F)c(F)c1C(=O)c1cnc(NC2CCN(S(C)(=O)=O)CC2)nc1N`, the growth is 2.64% (active) in the assay on SR leukemia; 0.261% (active) in the assay on RPMI-8226 leukemia; 7.37% (active) in the assay with OVCAR-8 ovarian; 12.6% in the assay with OVCAR-5 ovarian; 8.36% (active) in the assay with OVCAR-4 ovarian; 11.9% in the assay with SK-OV-3 ovarian. Moreover, the values for the growth with IGROV1 ovarian, in the assay with OVCAR-3 ovarian and with NCI/ADR-RES ovarian were 10.2%, 13.1% and 1.6% (active), respectively.
For `Cc1c(NC(=O)OC[C@@H]2COCCN2)cn2ncnc(Nc3ccc4c(cnn4Cc4cccc(F)c4)c3)c12`, the growth in the assay on SR leukemia is -4.38% (active); in the assay with RPMI-8226 leukemia it was 5.44% (active); in the assay on OVCAR-8 ovarian it was -4.01% (active); in the assay on OVCAR-5 ovarian, 7.38% (active); with OVCAR-4 ovarian, 24%; with SK-OV-3 ovarian it was -9.89% (active). Further, the growth was -4.73% (active) with IGROV1 ovarian, 12.8% in the assay on OVCAR-3 ovarian and 19.8% with NCI/ADR-RES ovarian.
Take `CC(=O)NCC(=O)N1[C@@H]2CC[C@H]1c1ccc(Nc3ncc(C(F)(F)F)c(NC4CCC4)n3)cc12`: the growth was 2.18% [2.5 µM] (active) in the assay with SR leukemia; 71.4% [2.5 µM] with RPMI-8226 leukemia; 55.3% [2.5 µM] in the assay with OVCAR-8 ovarian; 32.4% [2.5 µM] in the assay with OVCAR-5 ovarian; 64.4% [2.5 µM] with OVCAR-4 ovarian; 15.9% [2.5 µM] in the assay with SK-OV-3 ovarian. Further, the growth in the assay on IGROV1 ovarian was 31.5% [2.5 µM]; in the assay on OVCAR-3 ovarian, 67.8% [2.5 µM]; with NCI/ADR-RES ovarian, 59.7% [2.5 µM].
In the case of `Cn1ccnc1C(=O)/C=C/c1ccc(CC(=O)Nc2ccc(Br)cc2)cc1`, the growth in the assay on SR leukemia was 3.22% (active); with RPMI-8226 leukemia, 8.13% (active); in the assay with OVCAR-8 ovarian it was 3.98% (active); in the assay with OVCAR-5 ovarian, 21.8%; in the assay with OVCAR-4 ovarian it was 43.2%; in the assay with SK-OV-3 ovarian, 54.6%. The growth in the assay on IGROV1 ovarian is 11.3%; in the assay on OVCAR-3 ovarian, 11.1%; with NCI/ADR-RES ovarian, 16.3%.
For `CCOc1cc2ncc(C#N)c(Nc3ccc(OCc4ccccn4)c(Cl)c3)c2cc1NC(=O)/C=C/CN(C)C`, the growth was -6.61% (active) in the assay on SR leukemia; -7.58% (active) in the assay with RPMI-8226 leukemia; -7.74% (active) in the assay with OVCAR-8 ovarian; 9.55% (active) in the assay on OVCAR-5 ovarian; -73.6% (active) in the assay with OVCAR-4 ovarian; -10.6% (active) in the assay with SK-OV-3 ovarian. Moreover, the results for the growth in the assay on IGROV1 ovarian, with OVCAR-3 ovarian and with NCI/ADR-RES ovarian were -62.5% (active), 47.5% and -10.8% (active), respectively.
Take `CN(C[C@@H]1COCCO1)S(=O)(=O)Nc1ccc2ccc3ncc(-c4cnn(C)c4)cc3c(=O)c2c1`: the growth was 13.1% in the assay with SR leukemia; 38.5% with RPMI-8226 leukemia; 31.3% in the assay on OVCAR-8 ovarian; 55.2% in the assay with OVCAR-5 ovarian; 38.2% with OVCAR-4 ovarian; 1.71% (active) with SK-OV-3 ovarian. Further, the growth in the assay with IGROV1 ovarian was 11.5%; with OVCAR-3 ovarian, 55.4%; in the assay with NCI/ADR-RES ovarian, 52.1%.
Regarding `COCc1c(-c2ccc(NC(=O)Nc3cc(C(F)(F)F)ccc3F)c(F)c2)c2c(N)ncnn2c1CN1CCOCC1`, the growth is -9.37% (active) in the assay on SR leukemia; -33.1% (active) in the assay with RPMI-8226 leukemia; -28.6% (active) in the assay on OVCAR-8 ovarian; -18.3% (active) in the assay with OVCAR-5 ovarian; -6.98% (active) in the assay on OVCAR-4 ovarian; -34.8% (active) in the assay on SK-OV-3 ovarian. In addition, the growth with IGROV1 ovarian was -21.6% (active); in the assay on OVCAR-3 ovarian, 6.05% (active); with NCI/ADR-RES ovarian, -21.4% (active).
For `CNC(=O)c1ccccc1Nc1nc(Nc2ccc3c(c2OC)CCC[C@H](N2CCN(CCO)CC2)C3)ncc1Cl`, the growth was -5.84% (active) in the assay on SR leukemia; -13% (active) in the assay with RPMI-8226 leukemia; 12.5% in the assay on OVCAR-8 ovarian; 11.1% in the assay on OVCAR-5 ovarian; 4.95% (active) in the assay with OVCAR-4 ovarian; -6.83% (active) with SK-OV-3 ovarian. In addition, the growth in the assay with IGROV1 ovarian is -36.9% (active); in the assay with OVCAR-3 ovarian it was 30.7%; with NCI/ADR-RES ovarian it was 14%.
Turning to `Cn1cc(-c2ncnc3ccc(-c4cnc(Cl)c(NS(C)(=O)=O)c4)cc23)c2ccccc21`, the growth was 15.9% in the assay with SR leukemia; 14.5% in the assay on RPMI-8226 leukemia; 31% with OVCAR-8 ovarian; 12.8% with OVCAR-5 ovarian; 15.4% with OVCAR-4 ovarian; -18.1% (active) in the assay with SK-OV-3 ovarian. The growth in the assay with IGROV1 ovarian is -24.3% (active); in the assay with OVCAR-3 ovarian, 21.1%; in the assay on NCI/ADR-RES ovarian it was 20.6%.
With `COc1c(OCCCN2CCOCC2)ccc2c3n(c(=NC(=O)c4cnc(N)nc4)nc12)CCN3`, the growth in the assay on SR leukemia is 5.24% (active); in the assay on RPMI-8226 leukemia, 11.3%; with OVCAR-8 ovarian it was 15.7%; in the assay with OVCAR-5 ovarian, 14%; with OVCAR-4 ovarian, 7.97% (active); in the assay with SK-OV-3 ovarian, -31.8% (active). Also, the growth was -22% (active) with IGROV1 ovarian, 4.64% (active) with OVCAR-3 ovarian and 22.7% with NCI/ADR-RES ovarian.
For `COc1ccc(-c2ccc3ncc4c(c3c2)n(-c2ccc(N3CCNCC3)c(C(F)(F)F)c2)c(=O)n4C)cn1`, the growth was -34.6% (active) in the assay on SR leukemia; -46.3% (active) in the assay on RPMI-8226 leukemia; -62.9% (active) in the assay on OVCAR-8 ovarian; -80.6% (active) in the assay on OVCAR-5 ovarian; -76.9% (active) with OVCAR-4 ovarian; -83.9% (active) in the assay with SK-OV-3 ovarian. In addition, the growth in the assay on IGROV1 ovarian is -79.4% (active); in the assay on OVCAR-3 ovarian, -91.1% (active); in the assay on NCI/ADR-RES ovarian, -70% (active).
With `CC(=O)Nc1cccc(-n2c(=O)n(C3CC3)c(=O)c3c(Nc4ccc(I)cc4F)n(C)c(=O)c(C)c32)c1`, the growth in the assay on SR leukemia is 46.4%; in the assay with RPMI-8226 leukemia, 45.5%; with OVCAR-8 ovarian, 39%; in the assay on OVCAR-5 ovarian, 6.47% (active); with OVCAR-4 ovarian, 37%; in the assay on SK-OV-3 ovarian, 11.3%. Further, the growth in the assay with IGROV1 ovarian is 16.9%; in the assay with OVCAR-3 ovarian, 85.5%; in the assay with NCI/ADR-RES ovarian, 46.6%.

These data come from PubChem BioAssay (NCI).
